Data: the supplement of paper PMC9694430
Where a name gives a salt, the structure may show the parent alone.

Experiments:
Assay in all cases: thermal shift delta Tm vs DMSO control; higher = stronger stabilization (binding)
Conditions in all cases: 12.5 µM; protein concentration 2 µM
[1] = test system: LOC_OS01G57100-cb003
Procedure, shortened: (§1)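 Rice kinase domain constructs, made in E. coli and purified, were placed in 96-well plates at 2 μM in 19.5 μl of 100 mM potassium phosphate pH 7.5, 150 mM NaCl, 10% glycerol and 5 × SYPRO Orange, with compound in DMSO. A temperature ramp from 25°C to 95°C at 0.05°C/s was used for differential scanning fluorimetry. The melting temperature shift is a triplicate mean compared with DMSO-only protein, derived from Boltzmann fits.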

[2] = test system: LOC_OS01G60330-cb001
Procedure, shortened: as §1

[3] = test system: LOC_OS01G60700-cb002
Procedure, shortened: as §1

[4] = test system: LOC_OS01G63280-cb003
Procedure, shortened: as §1

[5] = test system: LOC_OS01G67340-cb003
Procedure, shortened: as §1

[6] = test system: LOC_OS01G70970-cb002
Procedure, shortened: as §1

[7] = test system: LOC_OS02G07810-cb001
Procedure, shortened: as §1

[8] = test system: LOC_OS02G08530-cb003
Procedure, shortened: as §1

[9] = test system: LOC_OS02G14120-cb001
Procedure, shortened: as §1

[10] = test system: LOC_OS02G17970-cb001
Procedure, shortened: as §1

[11] = test system: LOC_OS02G45750-cb003
Procedure, shortened: as §1

[12] = test system: LOC_OS02G54510-cb004
Procedure, shortened: as §1

[13] = test system: LOC_OS03G04050-cb001
Procedure, shortened: as §1

[14] = test system: LOC_OS03G12390-cb001
Procedure, shortened: as §1

[15] = test system: LOC_OS03G27990-cb004
Procedure, shortened: as §1

[16] = test system: LOC_OS03G50450-cb001
Procedure, shortened: as §1

[17] = test system: LOC_OS03G50810-cb003
Procedure, shortened: as §1

[18] = test system: LOC_OS04G35114-cb001
Procedure, shortened: as §1

[19] = test system: T1, LOC_OS04G38480-cb003
T1 sequence (whole entry): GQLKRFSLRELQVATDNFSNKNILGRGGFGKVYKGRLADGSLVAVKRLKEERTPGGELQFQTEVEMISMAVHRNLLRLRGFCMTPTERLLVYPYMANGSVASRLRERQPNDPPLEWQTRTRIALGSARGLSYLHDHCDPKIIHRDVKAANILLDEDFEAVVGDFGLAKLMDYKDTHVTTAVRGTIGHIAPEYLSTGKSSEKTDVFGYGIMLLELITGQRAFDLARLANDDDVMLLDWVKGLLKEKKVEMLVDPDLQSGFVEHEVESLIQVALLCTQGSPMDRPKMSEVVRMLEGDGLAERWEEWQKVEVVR
Procedure, shortened: as §1

[20] = test system: T2, LOC_OS04G41100-cb001
T2 sequence (whole entry): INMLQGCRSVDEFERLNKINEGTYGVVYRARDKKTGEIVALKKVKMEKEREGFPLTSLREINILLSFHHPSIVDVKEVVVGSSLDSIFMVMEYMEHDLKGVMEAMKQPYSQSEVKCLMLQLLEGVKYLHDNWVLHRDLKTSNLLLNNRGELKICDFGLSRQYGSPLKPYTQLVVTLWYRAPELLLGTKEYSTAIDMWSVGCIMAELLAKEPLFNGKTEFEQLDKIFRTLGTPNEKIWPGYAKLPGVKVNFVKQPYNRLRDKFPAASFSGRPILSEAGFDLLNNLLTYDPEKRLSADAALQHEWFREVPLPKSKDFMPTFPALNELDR
Procedure, shortened: as §1
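Note: purified Escherichia coli-expressed rice kinase domain construct.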

| SMILES | thermal shift delta Tm [1] | thermal shift delta Tm [2] | thermal shift delta Tm [3] | thermal shift delta Tm [4] | thermal shift delta Tm [5] | thermal shift delta Tm [6] | thermal shift delta Tm [7] | thermal shift delta Tm [8] | thermal shift delta Tm [9] | thermal shift delta Tm [10] | thermal shift delta Tm [11] | thermal shift delta Tm [12] | thermal shift delta Tm [13] | thermal shift delta Tm [14] | thermal shift delta Tm [15] | thermal shift delta Tm [16] | thermal shift delta Tm [17] | thermal shift delta Tm [18] | thermal shift delta Tm [19] | thermal shift delta Tm [20] |
| --- | --- | --- | --- | --- | --- | --- | --- | --- | --- | --- | --- | --- | --- | --- | --- | --- | --- | --- | --- | --- |
| O=C(NCc1ccccc1)c1csc(Nc2ccncn2)n1 [Thiazovivin] | 1.74 °C | 1.17 °C | 0.63 °C | 0.81 °C | 0.47 °C | 0.09 °C | 1.58 °C | 0.69 °C | 0.71 °C | 1.26 °C | 0.91 °C | 0.46 °C | 0.67 °C | 1.49 °C | 0.04 °C | 0.18 °C | 0.53 °C | 1.56 °C | 0.41 °C | 0.67 °C |
| Cc1cc(Nc2ncc(Cl)c(Nc3ccccc3S(=O)(=O)C(C)C)n2)c(OC(C)C)cc1C1CCNCC1 [Ceritinib (LDK378)] | 1.94 °C | 0.68 °C | 1.4 °C | 0.34 °C | 0.19 °C | 0.94 °C | 0.36 °C | 5.56 °C | 1.28 °C | 0.2 °C | 0.68 °C | 0.09 °C | 0.7 °C | 2.72 °C | 0.52 °C | 0.56 °C | 0.58 °C | 0.66 °C | 1 °C | 0.26 °C |
| C[C@H]1CNCCCN1S(=O)(=O)c1cccc2cncc(F)c12 [Ripasudil (K-115) hydrochloride dihydrate] | 0.7 °C | 1.17 °C | 1.6 °C | 0.79 °C | 0.45 °C | 0.28 °C | 1.1 °C | 0.65 °C | 1.57 °C | 1.75 °C | 0.9 °C | -0.02 °C | 0.39 °C | 0.39 °C | 0.16 °C | 0.22 °C | 0.68 °C | 0.3 °C | 1.26 °C | 0.24 °C |
| CCn1c(-c2nonc2N)nc2c(C#CC(C)(C)O)ncc(OC[C@H]3CCCNC3)c21 | 0.99 °C | 0.93 °C | 1.82 °C | -0.01 °C | -0.43 °C | 0.35 °C | 0.56 °C | 0.64 °C | 0.88 °C | -0.03 °C | 0.16 °C | -0.17 °C | 0.51 °C | -0.08 °C | 0.32 °C | 0.05 °C | 0.05 °C | 0.41 °C | 0.66 °C | 1.1 °C |
| COc1ncc(-c2cc(-c3ncc(CN4C[C@@H](C)O[C@@H](C)C4)o3)c3cn[nH]c3c2)cc1NS(C)(=O)=O | 1.25 °C | 1.42 °C | 1.12 °C | 0.17 °C | 1.4 °C | 0.12 °C | 0.69 °C | 0.78 °C | -0.2 °C | 0.21 °C | 0.86 °C | 0.25 °C | 0.39 °C | -0.09 °C | 0.23 °C | 0.64 °C | 0.71 °C | 1.06 °C | 0.79 °C | 0.49 °C |
| C[C@@H]1COC(Nc2ccc3ncnc(Nc4ccc(OCc5nccs5)c(Cl)c4)c3c2)=N1 [Varlitinib] | 1.92 °C | 1.09 °C | 1.53 °C | 1.44 °C | 0.64 °C | 0.88 °C | 0.94 °C | 0.76 °C | 0.74 °C | 1.04 °C | 1.53 °C | 0.27 °C | 0.48 °C | 0.13 °C | 0.32 °C | 0.46 °C | 0.41 °C | 1.59 °C | 1.56 °C | 0.59 °C |
| CC(C)(CO)n1cc(C(=O)c2cncc(NC(=O)Cc3ccc(Cl)cn3)c2)c2cnc(N)nc21 | 0.95 °C | 0.35 °C | 0.16 °C | 0.14 °C | 0.19 °C | 0.28 °C | -0.84 °C | 0.77 °C | 3.51 °C | 0.53 °C | 1.08 °C | 0.19 °C | 0.46 °C | 0.3 °C | 0.39 °C | 0.47 °C | 0.51 °C | 0.51 °C | 1.37 °C | 0.41 °C |
| CCN1C(=O)CNc2ncc(-c3ccc(-c4nc[nH]n4)nc3C)nc21 | 1.53 °C | 0.57 °C | 0.53 °C | -0.65 °C | -0.28 °C | 0.01 °C | 0.72 °C | 0.04 °C | -0.7 °C | 0.77 °C | 1.71 °C | -0.29 °C | -0.03 °C | -0.17 °C | -0.12 °C | -0.24 °C | -0.05 °C | 0.7 °C | 0.95 °C | -0.13 °C |
| NC(=O)c1ncn([C@@H]2O[C@H](CO)[C@@H](O)[C@H]2O)c1N [AICAR (Acadesine)] | 1.35 °C | 0.61 °C | 0.92 °C | 0.73 °C | -0.25 °C | 0.13 °C | 1.21 °C | 0.52 °C | 0.21 °C | 0.71 °C | 0.81 °C | 0.42 °C | 0.68 °C | 0.15 °C | 0.5 °C | 0.66 °C | 0.55 °C | 0.59 °C | 0.31 °C | 0.46 °C |
| COc1cc2nccc(Oc3ccc(NC(=O)C4(C(=O)Nc5ccc(F)cc5)CC4)cc3)c2cc1OC | 1.05 °C | 2.17 °C | 1.12 °C | 1.29 °C | 0.96 °C | 1.37 °C | 1.4 °C | 1.21 °C | 5.23 °C | 0.76 °C | 1.97 °C | 1.19 °C | 0.5 °C | 0.4 °C | 0.27 °C | 0.3 °C | 0.76 °C | 1.45 °C | 2.61 °C | 0.93 °C |
| CC1=C(C(=O)Nc2ccc3[nH]ncc3c2)C(c2ccc(F)cc2)NC(=O)N1 (stereo not given) | 2.16 °C | 0.38 °C | 0.62 °C | 0.82 °C | 0.41 °C | 0.4 °C | -0.36 °C | 0.77 °C | 2.32 °C | 0.88 °C | 0.98 °C | 0.18 °C | 0.57 °C | 0.72 °C | 0.46 °C | 0.58 °C | 0.64 °C | 0.48 °C | 1.84 °C | 0.33 °C |
| Cc1cc(Nc2ncnc3ccc(-c4ccc(CNCCS(C)(=O)=O)o4)cc23)ccc1Oc1ccn2ncnc2c1 [HER2-Inhibitor-1] | 2.52 °C | 0.97 °C | 1.31 °C | 1.08 °C | 0.71 °C | 0.3 °C | 0.98 °C | 2.32 °C | 2.21 °C | 1.79 °C | 2.59 °C | 0.24 °C | 0.79 °C | 0.49 °C | 0.37 °C | 0.76 °C | 1.21 °C | 4.39 °C | 1.57 °C | 0.72 °C |
| C=CC(=O)Nc1cc(Nc2nccc(-c3cn(C)c4ccccc34)n2)c(OC)cc1N(C)CCN(C)C [Osimertinib (AZD9291)] | -0.15 °C | 1.07 °C | 1.16 °C | 0.43 °C | 0.42 °C | 0.32 °C | 0.03 °C | 3.79 °C | 3.74 °C | -0.32 °C | 1.63 °C | 0.52 °C | 0.78 °C | 4.71 °C | 0.93 °C | 0.74 °C | 2.65 °C | 6.25 °C | 2.86 °C | 0.51 °C |
